Source: PubChem BioAssay (Broad Institute)
PfHsp90 set2: growth inhibition of PfHsp90-expressing yeast, primary screen, antimalarial PfHsp90 inhibitor project, S. cerevisiae, BacTiter-Glo luminescence, single point, set 2; BacTiter-Glo ATP, 48 h; yeast lacking PDR1 and PDR3 efflux regulators; inhibition, % at 9.4 µM; 310,000 compounds, 0.32% hits;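 active = every replicate shows inhibition above about 80%, whatever the replicate mean, limit read from the data; inconclusive = mean inhibition reaches the set limit but some replicate falls short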
N-glyco inh: increase of ERlucT glycosylation luciferase signal, primary screen, N-linked glycosylation inhibitor project, D54 ERlucT cells, luminescence, set 2; D54 ERlucT glycosylation luciferase reporter, 24 h; percent of 100 nM tunicamycin response; reporter increase, % at 12.5 µM; 360,000 compounds, 0.23% hits;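 active = mean luciferase reporter signal, scaled so untreated is 0 and the glycosylation-blocking control 100, at or above a set limit in every replicate; inconclusive = mean reaches the limit but not every replicate does; inactive = mean below the limit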;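 note: luciferase carries N-glycosylation sites so blocking glycosylation raises the light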
Vif inh: HIV Vif self-association inhibitors, primary screen, imaging, HEK293T, single point; HEK293T cells, Vif self-association by quenched fluorescence, 24 h; inhibition, % at 7.49 µM; 340,000 compounds, 0.35% hits; AID 602346, 2012; in the data active = inhibition above about 50%, passing the limit was not always enough; inconclusive = no clear call, values can overlap the other calls; inactive = below about 31%
esBAF inh: Bmi1 luciferase reporter increase in mESCs, primary screen, esBAF inhibitor project, mouse ES cells, Bmi1 luciferase knock-in, single point | 24 h; 100% = twice the neutral-well signal | reporter increase, % at 12.5 µM | 350,000 compounds, 2% hits; in the data active = activation above about 40%; inconclusive = no clear call, values can overlap the other calls;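 note: a rise in the Bmi1 reporter signal indicates esBAF inhibition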
MITF act: activators of MITF-driven TRPM1 promoter reporter, primary screen, cell-based, SK-MEL-5, luciferase, single point; activation, % at 12.5 µM; 300,000 compounds, 0.75% hits; AID 588334, 2011; SK-MEL-5 TRPM1-promoter luciferase, 24 h; % of positive control, neutral wells = 0;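 active = mean activation of at least 80% with every replicate also reaching 80%; inconclusive = mean reaches 80% but some replicate falls short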
Wnt act: Wnt/beta-catenin pathway activators, primary screen, cell-based, plate reader, single point. Wnt/beta-catenin reporter cell assay, activator. activation, % at 9.35 µM. 300,000 compounds, 1.2% hits; in the data active = activation above about 30%, passing the limit was not always enough; inconclusive = no clear call, values can overlap the other calls
Of the large screens only hits and unclear results are named; the others gave an inactive call. Only some compounds are listed: those with a hit (about 3% of all), similar ones and a draw of the others.

O=C(Nc1ccc(-n2ccc(C(F)(F)F)n2)cc1)c1cccs1	MITF act 123
Cc1csc(N/N=C/c2c(F)cccc2Cl)n1	esBAF inh 45
Cc1cc(-c2cc(-c3ccc(Cl)cc3)nc(N)c2C#N)co1	PfHsp90 set2 121.9 (no result: Wnt act)
Cc1cc2nc(Cl)c(Cl)nc2cc1C	Vif inh 67 (no result: esBAF inh)
O=C(N/N=C/c1ccccc1O)NC12CC3CC(CC(C3)C1)C2	MITF act 136.0 (no result: Vif inh)
O=C(CSc1nnc(-c2ccccc2F)n1C1CC1)NC(=O)c1cccc([N+](=O)[O-])c1	none (no result: esBAF inh)
C[C@H]1CCC(=O)N([C@H](CN=[N+]=[N-])Cc2ccccc2)CC1	Vif inh 59
COc1ccc(OC)c2nc(-c3ccc4c(c3)OCO4)ccc12	Wnt act 48
O=C(COc1ccc2ccccc2c1Br)N1CCCCC1	esBAF inh 76 (no result: Wnt act)
O=c1c2ccccc2nc2n1CCc1c-2[nH]c2ccccc12	Wnt act 40.7
CN(C(=O)c1ccncc1)c1nnc(-c2cccnc2)s1	none (no result: esBAF inh)
CCOc1ccc(NC(=O)CN(c2ccc(OC)cc2)S(C)(=O)=O)cc1	esBAF inh 67 (no result: Wnt act)
COc1ccc(NC(=O)Nc2ccc3c(c2)C(=O)N([C@@H](C)CO)C[C@H](C)[C@H](CN(C)Cc2ccccc2)OCCCC[C@H](C)O3)cc1	none (no result: PfHsp90 set2, N-glyco inh, Vif inh, MITF act, Wnt act)
Cc1ccc(C)c(N(C)S(=O)(=O)c2ccc3[nH]cc(C(=O)NCCN4CCOCC4)c(=O)c3c2)c1	none (no result: esBAF inh, Wnt act)
N=c1oc2cc(O)ccc2cc1C(=O)Nc1ccc(Cl)cc1	esBAF inh 58, Wnt act 47
CCCCCCCCN1C(=O)[C@@H](CC(=O)NCc2cccc3ccccc23)C[C@@]2(C(=O)OC)C1=C[C@H](C1CCCC1)O[C@@H]2C	none (no result: PfHsp90 set2, N-glyco inh, Vif inh, esBAF inh, MITF act)
CNC(=O)CC1C(=O)N(c2ccc(F)cc2)C(=S)N1NC(=O)c1ccc(Br)cc1 (stereo not given)	none
CN(CC(=O)N1CCCCCC1)S(=O)(=O)c1ccccc1	esBAF inh 57 (no result: MITF act)
COc1ccccc1-c1ccc([C@H]2[C@@H](CO)N(C(=O)C3CCC3)[C@H]2C#N)cc1	none (no result: PfHsp90 set2, N-glyco inh, Vif inh, MITF act, Wnt act)
c1ccc2nc(-c3ccc4c(c3)OCO4)ccc2c1	Wnt act 50 (no result: MITF act)
O=[N+]([O-])c1ccccc1N/N=C/c1c[nH]c2ccccc12	esBAF inh 43 (no result: Vif inh, Wnt act)
Cc1ccc(S(=O)(=O)N2CCC(C(=O)OC(C)C(=O)NC(N)=O)CC2)cc1C (stereo not given)	none (no result: esBAF inh)
CCOC(=O)c1cnc2c(C#N)c(C)nn2c1C	none (no result: Wnt act)
O=C(c1ccccc1Cl)N1CCN(S(=O)(=O)c2cccs2)CC1	none
c1ccc(-n2ncc3c(NC4CCCCCC4)ncnc32)cc1	esBAF inh 55 (no result: MITF act)
CCOC(=O)c1cc([N+](=O)[O-])cc([N+](=O)[O-])c1Sc1ncnc2nc[nH]c12	PfHsp90 set2 107, N-glyco inh 99 (no result: esBAF inh, MITF act)
COc1ccc(C2=NN(C(=O)CN3CCOCC3)C(c3nc4ccccc4[nH]3)C2)cc1 (stereo not given)	esBAF inh 59, Wnt act inconclusive
C(=N/N1CCN(c2ccccc2)CC1)/c1ccncc1	none (no result: esBAF inh)
O=c1c2ccc(Cl)cc2nc(-c2ccc([N+](=O)[O-])cc2)n1O	none
Clc1ccc(Nc2nc(-c3ccncc3)cs2)cc1	none (no result: Wnt act)
CCN(CC(=O)NCc1ccc(F)cc1)C(=O)/C=C/c1ccc(OC)c(S(=O)(=O)NC(C)C)c1	N-glyco inh inconclusive
COc1cc(OC)c2ccc(=O)oc2c1C(CC(=O)N1CCN(c2ccccc2)CC1)c1ccc2c(c1)OCO2 (stereo not given)	none (no result: PfHsp90 set2)
C[n+]1nc(Nc2ccccc2)sc1-c1ccc(O)cc1	none
Cc1ccc(Nc2nc(N)c([N+](=O)[O-])c(N3CCCC(C)C3)n2)cc1C (stereo not given)	PfHsp90 set2 132 (no result: esBAF inh, Wnt act)
COc1ccc(N2CCN(c3cnc4ccccc4n3)CC2)cc1	esBAF inh 53, MITF act 97
COc1cc2c(cc1OC(C)=O)C(=O)CCCC2	none (no result: PfHsp90 set2, esBAF inh, MITF act)
Cc1ccc(N2CCN(/N=C/c3ccccc3[N+](=O)[O-])CC2)cc1	none (no result: PfHsp90 set2)
COc1ccc(CN2C(=O)c3ccccc3C2=O)cc1	Vif inh 62.2 (no result: MITF act)
Nc1ccc(N=Nc2ccccc2)c2ccccc12	none (no result: Vif inh)
Cc1cc(C(=O)Nc2cc(C(C)(C)C)on2)c(C)o1	esBAF inh 63, MITF act 89, Wnt act 42
